Laboratory results from PubChem BioAssay (NCI).
“And” between values parts separate entries of the source, which are not always exact repeats. Identical values can stand only once. Compounds without any hit were thinned out: in the full panel of roughly 79,000, 15% have a hit. The source made the active and inactive calls. Rule as the data show it: active = growth inhibition above about 70%; inactive = the rest.

Tests used:
[1] = NCI Yeast Anticancer Drug Screen. Data for the rad50 strain (AID 155);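 also: 0% = growth of vehicle-only cultures of the same strain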; conditions: S. cerevisiae rad50 strain growth inhibition, active compounds read high; at 50.0 µM unless noted
Method in brief: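 Cells are treated with compound, grown, and their growth is then scored against vehicle-only cultures of the same repair-deficient yeast strain.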

[2] = NCI Yeast Anticancer Drug Screen. Data for the mec2-1 strain (AID 157); conditions: S. cerevisiae mec2-1 strain, active compounds read high; at 50.0 µM unless noted
Method in brief: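 Test agents were screened against the mec2-1 yeast strain, with defined DNA repair or cell cycle alteration. Growth was scored as inhibition against vehicle-only controls.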

[3] = NCI Yeast Anticancer Drug Screen. Data for the sgs1 mgt1 strain (AID 161);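 also: 0% = growth of cultures given vehicle only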; conditions: S. cerevisiae sgs1 mgt1 strain, active compounds read high; at 50.0 µM unless noted
Method in brief: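 Genetically altered yeast, compound exposure, growth inhibition relative to vehicle.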

[4] = NCI Yeast Anticancer Drug Screen. Data for the cln2 rad14 strain (AID 165);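 also: 0% = growth equal to vehicle treated cultures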; conditions: S. cerevisiae cln2 rad14 strain, active compounds read high; at 50.0 µM unless noted
Method in brief: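 Growth of compound-exposed yeast (cln2 rad14 genotype) measured and expressed as inhibition relative to vehicle.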

[5] = NCI Yeast Anticancer Drug Screen. Data for the bub3 strain (AID 167); conditions: S. cerevisiae bub3 mutant strain, active compounds read high; at 50.0 µM unless noted
Method in brief: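 Part of a panel of yeast mutants defective in DNA damage repair or cell cycle regulation. Each strain is grown with compound, and inhibition is calculated relative to solvent-treated cultures.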

[6] = NCI Yeast Anticancer Drug Screen. Data for the mlh1 rad18 strain (AID 175); conditions: S. cerevisiae mlh1 rad18 strain growth inhibition, active compounds read high; at 50.0 µM unless noted
Method in brief: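 In this whole-cell yeast screen, a strain with altered DNA damage repair is challenged with compound, and its growth is measured against matched vehicle-treated controls.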

Measured: growth inhibition

O=C(O)/C=C(/CC(=O)O)C(=O)O
inactive: [1] -34.9% | [2] -11.3% | [3] -17.2% | [4] 0.35% | [5] -27.8% | [6] -7.45%

Cc1nc(SCC(=O)Nc2ccccc2)c2sc(=S)n(-c3ccccc3)c2n1
inactive: [1] -45.9% | [2] -10.2% | [3] -0.05% | [4] -5.35% | [5] -19.9% | [6] -18.4%

O=C(Cc1nc2ccc(C(=O)c3ccccc3)cc2[nH]c1=O)C(=O)Nc1ccc(C(F)(F)F)cc1[N+](=O)[O-]
inactive: [1] 8.45% | [2] 14.7% | [3] -3.9% | [4] -6.25% | [5] -12.1% | [6] 18.1%

CC(=O)Oc1cc(S(=O)(=O)Nc2n[nH]c(N)n2)c(S)cc1Cl
inactive: [1] -22.8% | [2] -18.3% | [3] -1.2% | [4] 11.7% | [5] -9.55% | [6] 8.45%

S=c1nc[nH]c2c1ncn2Cc1ccco1
inactive: [1] 5.85% | [2] -12.9% | [3] -11.3% | [4] 0.55% | [5] -46.2% | [6] 5%

COc1cc2c(cc1OC)NC(=O)NC(Cc1ccc3c(c1)OCO3)CC2 (centres undefined)
inactive: [1] 20.6% | [2] 10.8% | [3] 13.8% | [4] -47% | [5] 22.3% | [6] 27.3%

O=C(O)c1ccccc1SSc1ccccc1C(=O)O
inactive: [1] 10.2% and -7.05% | [2] 16.4% and -6.5% | [3] -6.6% and 3.3% | [4] 4% and -26.9% | [5] 9% and -0.65% | [6] 7.85% and 9.6%

CCCCN(CCCC)C(=O)C(=O)C(C(=O)c1ccc(OC)cc1)c1ccc(OC)cc1 (centres undefined)
inactive: [1] -8.95% | [2] -1.5% | [3] -11.8% | [4] -10.3% | [5] 14.1% | [6] -3.95%

CS/C(C)=N/OC(=O)NCCCCNc1ccc(N=[N+]=[N-])cc1
inactive: [1] 13.9% | [2] -4.15% | [3] 5.4% | [4] 36.7% | [5] 4.5% | [6] 0.6%

COc1ccc(/C(=N\NC(=S)NN)C(c2ccc(OC)cc2)C2C(=O)Oc3ccccc32)cc1 (centres undefined)
inactive: [1] 13.4% | [2] 5.85% | [3] 38.4% | [4] -9.3% | [5] 12.7% | [6] 2.85%

CC(=O)OC1CC(n2cc(F)c(=O)[nH]c2=O)OC1CO (centres undefined)
inactive: [1] 7.95% | [2] 12.2% | [3] -10.4% | [4] -17% | [5] -0.45% | [6] 2.5%

CCCCOc1c(Cl)c(Cl)cc(Cl)c1Cl
inactive: [1] -10.1% | [2] -15.8% | [3] -3.5% | [4] 2.2% | [5] 2.05% | [6] -17.1%

COc1cc(CC(=O)O)ccc1OC(C)=O
inactive: [1] 4.15% | [2] 2.65% | [3] -16.8% | [4] -25.1% | [5] 1.25% | [6] -5.75%

CC(=O)C1=CC2(OC3CCC(O)(C(=O)CO)C(C)O3)C(=O)c3c(cc4cccc(O)c4c3O)CC2C(O)C1O (centres undefined)
inactive: [1] -6.2% | [2] -1.05% | [3] 2.9% | [4] -21.2% | [5] 20.8% | [6] 9.65%

O=C(Nc1ccc(Cl)c(Cl)c1)Oc1cccc(NC(=S)Nc2ccccc2)c1
active: [2] 90.2% | [3] 93% | [4] 91.5% | [6] 94.7%
inactive: [1] 36.9% | [5] 69.8%

COC(=O)c1cc(NC(=O)Nc2cc(C(F)(F)F)ccc2Cl)cc(C(=O)OC)c1
inactive: [1] -24.2% | [2] -32% | [3] -9.65% | [4] -22.9% | [5] -0.55% | [6] -38.2%

Cc1ccc(N2C(=O)CC(NC3CCCCC3)C2=O)cc1 (centres undefined)
inactive: [1] -6.2% | [2] -3% | [3] -9.65% | [4] -2.2% | [5] -5.6% | [6] -2.7%

O=C1CN(Cc2cccc(Cl)c2)CC(=O)N2Cc3ccccc3CN12
inactive: [1] 34.4% | [2] -1% | [3] 14.2% | [4] -10.8% | [5] 8.9% | [6] -11.5%

COc1cc([N+](=O)[O-])c(S(=O)(=O)O)cc1NS(=O)(=O)c1ccc(C)cc1
inactive: [1] 7.8% | [2] 16.6% | [3] 22% | [4] 3.95% | [5] 1.4% | [6] 10.2%

COc1ccc(NC(=O)Nc2ccc(F)cc2)c(OC)c1
inactive: [1] 16.1% | [2] 4.9% | [3] 10.9% | [4] 13.9% | [5] 24.2% | [6] 7.45%

CCOC(=O)C1=C(O)C[C@]2(O)C3CC=C(C)[C@@H]4CCO[C@](OC)(C[C@H]2C1)[C@]34C(=O)OC (some centres undefined)
inactive: [1] 1% | [2] 12.8% | [3] 8.35% | [4] 1% | [5] -1.1% | [6] 13.1%

CCCCCc1cc[n+](CC(=O)c2ccc(F)cc2)cc1
inactive: [1] -6.55% | [2] 13.6% | [3] 23.1% | [4] -35.6% | [5] 45.6% | [6] 13.5%

CC(NCCN1CCOCC1)c1ccc2ccccc2c1 (centres undefined)
inactive: [1] 40.7% | [2] 15.4% | [3] 41.5% | [4] 23.9% | [5] 32.8% | [6] 42.6%

O=[N+]([O-])c1ccccc1/C=C/c1ccccn1
inactive: [1] 2.4% | [2] 2.35% | [3] -3.55% | [4] 20% | [5] 41.3% | [6] 21.1%

CSc1ccc(NC(=O)Nc2cc(C)ccc2N=Nc2ccc(C)cc2)cc1
inactive: [1] -1.5% | [2] -2.35% | [3] -4.95% | [4] -9.3% | [5] -4.75% | [6] 17.5%

CC(=O)Cc1ncn(-c2cc(C)on2)n1
inactive: [1] -9.4% | [2] -20.4% | [3] -18.1% | [4] 11.6% | [5] -1.45% | [6] -13.7%

CC(C)=NNC(=O)c1ccc(N)cc1
inactive: [1] 36.1% | [2] 15% | [3] 14.4% | [4] 15.8% | [5] 22.1% | [6] 15.3%

CCOc1cccc(C=N)c1O
inactive: [1] 35.8% | [2] -0.55% | [3] 51.9% | [4] 36.4% | [5] -1.75% | [6] 46.5%

COc1cc2c[n+](C)c3c4cc(OC)c(OC)cc4c(OCc4ccccc4)cc3c2cc1OC
active: [1] 86% | [2] 89.8% | [3] 88.1% | [4] 88.7% | [5] 87.5% | [6] 91.2%

CC1CC(C)OC(c2ccc(Cl)cc2)O1 (centres undefined)
inactive: [1] 20.8% | [2] 14.5% | [3] 17.2% | [4] -28.8% | [5] -2.15% | [6] 19.1%

C=C1C(=O)OC2CC(C)C(/C=C/C(C)=O)=CCC12 (centres undefined)
inactive: [1] -7.45% | [2] -7.6% | [3] -19.9% | [4] -12.5% | [5] -43% | [6] -99.8%

NCC1COC(c2ccccc2)(c2ccccc2)O1 (centres undefined)
inactive: [1] -2.25% | [2] -12.4% | [3] -12.9% | [4] -32.5% | [5] 17.8% | [6] -7.65%

COc1ccc(CCl)cc1OCc1ccccc1
inactive: [1] -33.7% | [2] -17.8% | [3] -16.7% | [4] -24.4% | [5] -14.7% | [6] -21.2%

O=C(c1ccccc1)N1CCC(Nc2nccs2)O1 (centres undefined)
inactive: [1] -37.4% | [2] -26.1% | [3] -11.4% | [4] -9.75% | [5] -8.15% | [6] -2.35%

COc1cccc(C)c1C(=O)O
inactive: [1] -4.05% | [2] 1.7% | [3] 5.7% | [4] -20.1% | [5] -32% | [6] -5.4%

CCCCCCCCCCSCC(=O)O
inactive: [1] -12.8% | [2] -24.6% | [3] -15.5% | [4] -3.3% | [5] -30.6% | [6] -29.5%

CS(=O)CCC1C(=O)OC(C(C)(C)C)N1C(=O)c1ccccc1 (centres undefined)
inactive: [1] 8.25% | [2] 3.65% | [3] 4.55% | [4] -12.3% | [5] -0.85% | [6] -0.4%

Cc1cccc(Cl)c1NC(=O)c1c(Cl)c(Cl)c(Cl)c(Cl)c1C(=O)O
inactive: [1] 11.4% | [2] 10.6% | [3] -0.35% | [4] -30.1% | [5] -1.65% | [6] 22.2%

O=C1CCCCCCCCCCCCCCCCC1
inactive: [1] -13.3% | [2] -5.85% | [3] -11.3% | [4] -7.25% | [5] -2.15% | [6] -13.9%
